Compounds with a hit are over-represented: about 10% of the library has one in this group of screens.
ALDH1A1 inh = blocks purified human ALDH1A1 activity; P00352; Purified ALDH1A1, NADH fluorescence, propionaldehyde substrate; Potency, µM (series often up to 75.3 µM), for inactives: at the highest dose activity, negative = inhibition, usual class: inhibitors; 220,000 tested, 7.3% active;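 also: potency is read from the fitted curve at half-maximal effect; plate controls were no enzyme wells and a reference inhibitor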
IMPase cell inh = cell-permeable inhibitors of inositol monophosphatase (IMPase); 120,000 tested, under 10 active; P97697; CHO-M1 cells, IP1 accumulation, HTRF TR-FRET ratio; inhibition (IP1 accumulation), % at 46.1 µM; active = well fitted curve in the direction sought with a large enough effect in the signal ratio, not every such curve was filed as active; inconclusive = small, poorly fitted or top-dose-only effect, or a change in a side signal; inactive = no such curve, though single readings can be large or run the other way; the % refers to the signal ratio;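 also: cells stimulated with carbachol in lithium chloride buffer; plate controls were DMSO basal wells for no effect and reference inhibitor wells for full effect; higher means more IMPase inhibition seen as more IP1 and lower FRET ratio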
Target sequence (P97697 whole entry, looked up): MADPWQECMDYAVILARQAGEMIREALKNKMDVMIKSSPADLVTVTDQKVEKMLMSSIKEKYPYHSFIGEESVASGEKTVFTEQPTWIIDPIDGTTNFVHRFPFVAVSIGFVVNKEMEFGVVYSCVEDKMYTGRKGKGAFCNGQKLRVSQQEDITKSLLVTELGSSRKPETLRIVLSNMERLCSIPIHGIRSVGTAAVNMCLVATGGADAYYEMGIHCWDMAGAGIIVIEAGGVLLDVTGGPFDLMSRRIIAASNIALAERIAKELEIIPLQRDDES
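CHO-M1 cells (CHO stably expressing M1 receptor), compound up to 46 uM final, stimulated with carbachol (50 uM as added) in buffer with 50mM LiCl, pH 7.4, 30 min at 37C. Cytosolic IP1 read by TR-FRET; AC50 from Hill fits.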
LMNA splice mod = LMNA splicing modulation; HeLa LMNA splicing GFP/RFP minigene ratio, 48 h; Potency, µM (doses to about 46.1 µM), for inactives: top-dose ratio change, negative = inhibition, actives largely listed as inhibitors; 200,000 tested, 0.01% active; active = well fitted inhibition curve with a large enough effect in the signal ratio, with a control signal flat, not every such curve was filed as active; inconclusive = small, poorly fitted or top-dose-only effect, or effect the other way, or a change in a side signal; the % refers to the signal ratio; also: potency is read from the fitted curve at half-maximal effect
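Read-out is the ratio of GFP to DsRed2 object intensity, acquired by 488 nm laser-scanning cytometry on HeLa lamin A-EGFP minigene reporter cells. Compound incubation 48 hrs at 37 °C in Opti-MEM with 2% FBS; DMSO 0.5% final.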
HPGD inh = inhibitors of human 15-hydroxyprostaglandin dehydrogenase (HPGD) | 150,000 tested, 4.3% active | Potency, µM, without a hit: top-dose activity change, negative = inhibition, hits mostly inhibitors | P15428 | purified HPGD, NADH fluorescence kinetic, PGE2 substrate; also: potency is read from the fitted curve at half-maximal effect
Target sequence (P15428 whole entry, looked up): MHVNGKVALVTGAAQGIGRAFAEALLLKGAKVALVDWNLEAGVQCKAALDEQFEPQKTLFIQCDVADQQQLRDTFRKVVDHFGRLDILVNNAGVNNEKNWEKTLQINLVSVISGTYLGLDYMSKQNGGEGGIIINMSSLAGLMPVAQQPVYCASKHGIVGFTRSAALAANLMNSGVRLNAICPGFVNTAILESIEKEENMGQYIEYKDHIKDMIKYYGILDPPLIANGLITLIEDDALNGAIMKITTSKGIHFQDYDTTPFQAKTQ
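20 nM HPGD preincubated 15 min at room temperature with compound in 50 mM Tris-HCl pH 8, 0.01% Tween 20. Started with 1 mM NAD+ and 30 uM prostaglandin E2; NADH fluorescence (360/450 nm) read 5 times over 30-s intervals, last minus first.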
PNC inhibitor = inhibitors of perinucleolar compartment assembly; activity change (PNC), negative = inhibition, % at 10 µM; 140,000 tested, 3.1% active; AID 2417; PC3M PTB-GFP, PNC prevalence imaging, 16 h; hits give low values;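 active = readout at or below -70, meaning at least 70% loss of cells showing the perinucleolar compartment, a nuclear body marking cancer cells; inconclusive = readout between -30 and a set limit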;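 also: plate controls were DMSO wells for no effect and camptothecin positive control wells for full effect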
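Compounds are pinned in duplicate onto adhered PC3M cells stably expressing GFP-tagged PTB and incubated 16 h at 37 C. Cells are then fixed, nuclei stained with Hoechst, and PNC-positive cells counted.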
Luc counter = blocks Kinase-Glo luciferase, a counter-screen artifact | Kinase-Glo luciferase, ATP luminescence, 8 min | AID 1379 | Potency, µM (doses to about 38.3 µM), for inactives: at the highest dose activity change, negative = inhibition, most hits filed as inhibitors | 200,000 tested, 0.28% active; active = well fitted inhibition curve with a large enough effect; inconclusive = small, poorly fitted or top-dose-only effect; also: potency is read from the fitted curve at half-maximal effect; nearly all actives have a fitted effect of over 60% in size
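Compounds were added to a substrate mix at pH 7.2 (50 mM imidazole, 10 uM ATP, within the enzyme's linear range), followed by Kinase-Glo detection reagent; luminescence was measured after 8 minutes at ambient temperature.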
Numbers without * were called inactive; [ ] = dose if it differs, or a comment. Unless noted, calls follow the shape of the dose curve; as a rule, active = well fitted inhibition curve with a large enough effect (not every such curve was filed as active); inconclusive = small, poorly fitted or top-dose-only effect, or another doubt; inactive = no such curve, though single readings can be large or run the other way. Unless noted, % is scaled to controls: 0 for no effect and ±100 for the full control effect.

COc1cc(NC(=O)CSc2nc(-c3ccco3)cc(C(F)(F)F)n2)cc(OC)c1OC was read as IMPase cell inh 0.
For NS(=O)(=O)c1ccc(NC(=O)COC(=O)c2cc([N+](=O)[O-])ccc2Cl)cc1 the results were ALDH1A1 inh -2%.
For COc1ccc(S(=O)(=O)N(CC(=O)NCCSc2ccc(C)cc2)c2ccc(C)cc2)cc1 the results were IMPase cell inh -1.
`S=C(NCc1ccc(Cl)cc1)Nc1ccc(Cl)cc1Cl` gave ALDH1A1 inh 6%, IMPase cell inh 4, LMNA splice mod 15%, HPGD inh -2%, PNC inhibitor -12 and Luc counter -2%.
Screening CC1=NNC(=O)/C1=C\c1cn(-c2ccccc2)nc1-c1cccs1 returned ALDH1A1 inh inconclusive, LMNA splice mod inconclusive, HPGD inh 16µM*, PNC inhibitor -6 and Luc counter 2%.
`Cc1ccccc1C(=O)NC(=S)Nc1ccc(S(=O)(=O)N2CCOCC2)cc1` gave ALDH1A1 inh inconclusive, IMPase cell inh -7, LMNA splice mod -9%, HPGD inh -8%, PNC inhibitor inconclusive and Luc counter 3%.
`Cc1cc(C)c2c(c1)cc(C)c1nnc(SCC(=O)Nc3ccc(S(=O)(=O)N4CCCCC4)cc3)n12` gave ALDH1A1 inh 20µM*, LMNA splice mod inconclusive, HPGD inh -7%, PNC inhibitor -25 and Luc counter -1%.
`Cc1cn(C)c(CC(=O)NCc2ccccc2Cl)c1C(=O)O` gave LMNA splice mod -9%[46 µM].
Cc1ccc(N2C(=O)CC(N3CCN(C)CC3)C2=O)cc1 (centres undefined) was read as ALDH1A1 inh 0%, IMPase cell inh 7, LMNA splice mod -7%, HPGD inh -11%, PNC inhibitor -100* and Luc counter 0%.
`C=CCC(C)(O)c1cccs1` (centres undefined) gave ALDH1A1 inh -2%, HPGD inh -7% and Luc counter 1%.
For CCOc1cc(NC(=S)Nc2ccccc2)c(OCC)cc1NC(=O)c1ccc(OC)cc1 the results were ALDH1A1 inh 22µM*, IMPase cell inh 5, LMNA splice mod 4%, HPGD inh -19%, PNC inhibitor inconclusive and Luc counter -1%.
Cc1cccc(-c2nc3scc(CCNS(=O)(=O)c4ccc(Oc5ccccc5)cc4)n3n2)c1 was read as LMNA splice mod 12%[46 µM].
For Cc1ccc(C)c(NS(=O)(=O)c2ccc(OCC(=O)NCc3ccco3)cc2)c1 the results were ALDH1A1 inh inconclusive, IMPase cell inh 0, LMNA splice mod -7%, HPGD inh -9%, PNC inhibitor -90* and Luc counter 4%.
CCOC(=O)C1(CCCc2ccccc2)CCN(C(=O)c2cc(C)nc(C)n2)CC1 was read as ALDH1A1 inh inconclusive, LMNA splice mod inconclusive and Luc counter -1%.
`COc1ccccc1C(=O)Nc1cc2c(cc1N1CCOCC1)n(C)c(=O)n2C` gave IMPase cell inh -3.
Screening CC1=CC(=C(C#N)C#N)C=C(C)N1CCC(C)C returned ALDH1A1 inh 28µM*, LMNA splice mod inconclusive and Luc counter -2%.
For C=CCc1ccc(OCCOCCOc2ccc(C)cc2[N+](=O)[O-])c(OC)c1 the results were ALDH1A1 inh 25µM*, IMPase cell inh 0, LMNA splice mod 9%, HPGD inh inconclusive, PNC inhibitor 9 and Luc counter -1%.
Screening N=c1c2c(-c3ccccc3)c(-c3ccccc3)n(Cc3ccccc3)c2ncn1CCCn1ccnc1 returned ALDH1A1 inh 0%, IMPase cell inh 5, LMNA splice mod inconclusive, HPGD inh -16%, PNC inhibitor -98* and Luc counter -2%.
For COc1ccc(N(CC(=O)NCCSCc2ccco2)S(=O)(=O)c2ccc(C)cc2)cc1 the results were ALDH1A1 inh 20µM*, LMNA splice mod 4%[46 µM] and Luc counter 2%.
Screening Cc1cc2nc(-c3ccc(SCC(=O)N4CCN(C(=O)c5ccco5)CC4)nc3)[nH]c2cc1C returned ALDH1A1 inh inconclusive, IMPase cell inh -10, LMNA splice mod inconclusive, HPGD inh inconclusive, PNC inhibitor -28 and Luc counter inconclusive.

Assay outcomes (PubChem)
